Test results taken from the supplement of paper PMC10849652.
The full data set covers some 7,900 targets. This sample favours those with a hit. About 0.6% of all pairs of compound and target were hits.

Assays:
Test in all cases: log2 fold change, soluble protein after heating vs DMSO (PISA); higher = thermal stabilisation; K562 cells, 10 uM, 30 min; active = over 0.2 and 3.5 SD of the protein, either way, in both replicates (recomputed)
[1] = compound: CC[C@@H]1C(=O)N(C)c2cnc(Nc3ccc(C(=O)NC4CCN(C)CC4)cc3OC)nc2N1C1CCCC1
Outline: (§1)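 K562 cells at 2×10^6 cells/mL were given 10 μM compound for 30 min. Aliquots then went through 3 min of heating across 48°C-58°C, were pooled, and were extracted in PBS with 0.5% NP-40 at 4°C, and the supernatant after 21,000xg for 90 min was quantified by TMTpro 16plex LC-MS/MS with channel sums equalised. Thermal stability relative to control samples, from duplicates, is given as log2 fold change.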

[2] = compound: CC[C@@H]1C(=O)N(C)c2cnc(Nc3ccc(C(=O)N[C@H]4CC[C@H](N5CCN(CC6CC6)CC5)CC4)cc3OC)nc2N1C(C)C [volasertib]
Outline: as §1

[3] = compound: CC[C@H](C)N1C=C(C2=C(C=C(C=C21)C3=CN=C(C=C3)N4CCNCC4)C(=O)NCC5=C(C=C(NC5=O)C)C)C
Outline: as §1

[4] = compound: CC[C@H](C)[C@@H](C(=O)N[C@@H]([C@@H](C)O)C(=O)N[C@@H](CC(C)C)C(=O)[C@]1(CO1)C)NC(=O)[C@H]([C@@H](C)CC)N(C)C(=O)C [epoxomicin]
Outline: as §1

[5] = compound: CCn1c(C(=O)N(C2CC2)C2CC2)cc2c3c(ncn3C)c(Nc3cc(C)n(C)n3)nc21
Outline: as §1

[6] = compound: CCn1cc(-c2ccnc3[nH]c(-c4cccc(CN(C)C)c4)cc23)c(-c2ccc(NC(=O)N(C)C)cc2)n1
Outline: as §1

[7] = compound: CN(C)CC(=O)Nc1ccc2[nH]c(=O)c3ccccc3c2c1
Outline: as §1

[8] = compound: CN(CCOC1=CC=C(C=C1)C[C@H]2C(=O)NC(=O)S2)C3=CC=CC=N3 (racemic) [rosiglitazone]
Outline: as §1

[9] = compound: CN1C2=C(C3=C1C(=O)N(N=C3)CC4=CC(=CC=C4)N)SC(=C2)S(=O)C
Outline: as §1

[10] = compound: CN1CCC(CNc2ccc3ncc(-c4cccc(OC(F)(F)F)c4)n3n2)CC1
Outline: as §1

[11] = compound: CN1CCN(CCOc2cc(OC3CCOCC3)c3c(Nc4c(Cl)ccc5c4OCO5)ncnc3c2)CC1 [saracatinib]
Outline: as §1

[12] = compound: CN1CCN(c2nc(C3=C(c4c[nH]c5ccccc45)C(=O)NC3=O)c3ccccc3n2)CC1 [sotrastaurin]
Outline: as §1

[13] = compound: CN1CC[C@H](c2c(O)cc(O)c3c(=O)cc(-c4ccccc4Cl)oc23)[C@H](O)C1 [alvocidib]
Outline: as §1

[14] = compound: CN1CCc2c(c3ccccc3n2Cc2ccc(C(=O)NO)cc2)C1 [Tubastatin A]
Outline: as §1

[15] = compound: CNC(=O)C1=CC=CC=C1NC2=NC(=NC=C2Cl)NC3=C(C=C(C=C3)N4CCOCC4)OC
Outline: as §1

[16] = compound: CNC(=O)c1ccc(Nc2ncc(C(F)(F)F)c(NCc3nccnc3N(C)S(C)(=O)=O)n2)cc1 [defactinib]
Outline: as §1

[17] = compound: CNCc1ccc(-c2[nH]c3cc(F)cc4c3c2CCNC4=O)cc1 [rucaparib]
Outline: as §1

[18] = compound: CNc1nc(-c2ccc3c(N)n[nH]c3c2)cc(N2C[C@@H](C(=O)NC3CCCCC3)CC[C@H]2C)n1
Outline: as §1

[19] = compound: COC(=O)N[C@@H](C)CNc1nccc(-c2cn(C(C)C)nc2-c2cc(Cl)cc(NS(C)(=O)=O)c2F)n1 [encorafenib]
Outline: as §1

[20] = compound: COC(=O)[C@H](CCSC)NC(=O)C1=C(C=C(C=C1)NC[C@H](CS)N)C2=CC=CC=C2
Outline: as §1

Measured: log2 fold change

CS (UniProt O75390)
UniProt O75390, sequence (O75390 whole entry, looked up): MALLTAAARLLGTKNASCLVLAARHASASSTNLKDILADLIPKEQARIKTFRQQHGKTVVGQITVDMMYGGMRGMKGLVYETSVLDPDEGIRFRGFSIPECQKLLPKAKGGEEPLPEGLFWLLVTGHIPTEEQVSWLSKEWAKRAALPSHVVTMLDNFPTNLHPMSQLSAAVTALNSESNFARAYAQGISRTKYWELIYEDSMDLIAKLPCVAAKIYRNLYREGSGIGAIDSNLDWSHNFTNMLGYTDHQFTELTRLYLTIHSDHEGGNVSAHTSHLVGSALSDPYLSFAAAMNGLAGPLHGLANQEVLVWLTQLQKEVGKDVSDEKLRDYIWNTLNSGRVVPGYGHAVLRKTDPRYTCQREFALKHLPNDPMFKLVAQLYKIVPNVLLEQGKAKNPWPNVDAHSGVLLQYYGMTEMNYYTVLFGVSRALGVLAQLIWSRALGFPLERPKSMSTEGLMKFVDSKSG
active: [10] -0.222
inactive: [1] 0.04 | [2] 0.158 | [3] 0.027 | [4] 0.01 | [5] 0.032 | [6] -0.059 | [7] 0.032 | [8] 0.083 | [9] -0.088 | [11] -0.001 | [12] 0.02 | [13] -0.074 | [14] -0.015 | [15] 0.011 | [16] -0.069 | [17] 0.022 | [18] -0.055 | [19] -0.042 | [20] -0.002

CHERP (UniProt Q8IWX8)
UniProt Q8IWX8, sequence (Q8IWX8 whole entry, looked up): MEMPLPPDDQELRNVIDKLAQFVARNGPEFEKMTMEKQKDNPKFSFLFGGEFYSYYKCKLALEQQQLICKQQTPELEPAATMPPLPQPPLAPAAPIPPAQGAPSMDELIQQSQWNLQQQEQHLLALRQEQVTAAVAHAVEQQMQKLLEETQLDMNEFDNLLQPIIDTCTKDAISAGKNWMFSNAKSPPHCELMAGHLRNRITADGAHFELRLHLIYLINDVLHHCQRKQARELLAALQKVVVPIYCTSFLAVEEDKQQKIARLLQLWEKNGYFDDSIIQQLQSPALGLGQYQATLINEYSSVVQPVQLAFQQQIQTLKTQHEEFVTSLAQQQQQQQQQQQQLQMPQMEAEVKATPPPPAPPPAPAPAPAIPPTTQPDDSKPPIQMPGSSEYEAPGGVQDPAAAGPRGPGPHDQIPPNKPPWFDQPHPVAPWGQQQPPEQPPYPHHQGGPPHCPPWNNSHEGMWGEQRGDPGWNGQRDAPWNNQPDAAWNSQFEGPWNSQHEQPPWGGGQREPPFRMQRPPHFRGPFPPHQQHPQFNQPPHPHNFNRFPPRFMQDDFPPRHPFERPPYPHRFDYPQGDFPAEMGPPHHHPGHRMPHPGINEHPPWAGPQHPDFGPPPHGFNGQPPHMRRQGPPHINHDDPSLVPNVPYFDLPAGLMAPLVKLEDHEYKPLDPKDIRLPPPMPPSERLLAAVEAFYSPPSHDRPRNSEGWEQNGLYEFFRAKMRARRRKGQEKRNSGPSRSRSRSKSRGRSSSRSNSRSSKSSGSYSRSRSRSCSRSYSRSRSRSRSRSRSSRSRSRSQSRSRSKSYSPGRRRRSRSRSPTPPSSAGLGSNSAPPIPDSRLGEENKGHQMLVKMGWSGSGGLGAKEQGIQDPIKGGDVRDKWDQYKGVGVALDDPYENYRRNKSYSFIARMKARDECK
active: [2] -0.888
inactive: [1] -0.162 | [3] -0.014 | [4] 0.064 | [5] -0.024 | [6] 0.022 | [7] 0.041 | [8] -0.004 | [9] 0.102 | [10] -0.05 | [11] 0.045 | [12] -0.167 | [13] -0.143 | [14] 0.119 | [15] -0.006 | [16] -0.29 | [17] 0.022 | [18] -0.046 | [19] 0.058 | [20] 0.002

CASP2 (UniProt P42575)
UniProt P42575, sequence (P42575 whole entry, looked up): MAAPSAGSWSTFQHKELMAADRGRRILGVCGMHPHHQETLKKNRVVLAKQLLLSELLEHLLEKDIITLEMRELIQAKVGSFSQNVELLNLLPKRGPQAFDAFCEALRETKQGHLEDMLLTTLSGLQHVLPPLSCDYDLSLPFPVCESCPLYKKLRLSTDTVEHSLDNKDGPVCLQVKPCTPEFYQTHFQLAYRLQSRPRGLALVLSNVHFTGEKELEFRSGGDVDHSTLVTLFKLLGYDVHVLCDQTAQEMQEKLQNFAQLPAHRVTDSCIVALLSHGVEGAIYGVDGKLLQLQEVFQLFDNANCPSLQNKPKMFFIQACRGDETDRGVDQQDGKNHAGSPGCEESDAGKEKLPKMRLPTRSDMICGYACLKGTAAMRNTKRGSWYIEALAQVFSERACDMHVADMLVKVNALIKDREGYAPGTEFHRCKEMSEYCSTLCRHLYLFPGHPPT
inactive: [1] 0.058 | [2] 0.112 | [3] 0.078 | [4] 0.024 | [5] -0.016 | [6] -0.153 | [7] 0.031 | [8] 0.072 | [9] 0.008 | [10] -0.08 | [11] -0.1 | [12] -0.048 | [13] -0.084 | [14] 0.082 | [15] 0.037 | [16] -0.08 | [17] -0.006 | [18] 0.053 | [19] 0.133 | [20] -0.005

CHST11 (UniProt Q9NPF2)
inactive: [1] -0.215 | [2] -0.187 | [3] -0.078 | [4] 0.011 | [5] 0.043 | [6] -0.017 | [7] -0.045 | [8] -0.044 | [10] 0.022 | [12] -0.02 | [13] -0.049 | [14] 0.08 | [15] 0.079 | [16] -0.003 | [17] 0.083 | [19] 0.177 | [20] -0.048

CDK11B (UniProt P21127)
inactive: [1] 0.087 | [2] 0.047 | [3] 0.028 | [4] -0.072 | [5] -0.07 | [6] -0.01 | [7] -0.107 | [8] 0.004 | [9] 0.005 | [10] 0.094 | [11] -0.039 | [12] 0.035 | [13] 0.157 | [14] 0.137 | [15] -0.098 | [16] -0.162 | [17] -0.323 | [18] -0.052 | [19] 0.077 | [20] -0.039

COX20 isoform 2 (UniProt Q5RI15)
UniProt Q5RI15, sequence (Q5RI15 whole entry, looked up): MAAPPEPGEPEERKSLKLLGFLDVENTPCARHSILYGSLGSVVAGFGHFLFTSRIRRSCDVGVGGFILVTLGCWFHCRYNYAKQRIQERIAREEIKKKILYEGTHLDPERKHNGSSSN
inactive: [1] -0.019 | [2] 0.077 | [3] -0.01 | [4] 0 | [5] 0.004 | [7] -0.038 | [8] 0.005 | [9] 0.002 | [10] 0.081 | [11] 0.005 | [12] 0.008 | [13] -0.025 | [14] -0.062 | [15] -0.028 | [16] -0.017 | [17] 0.044 | [18] -0.025 | [19] -0.108 | [20] 0.009
active: [6] 0.294

CSNK1A1 (UniProt P48729)
UniProt P48729, sequence (P48729 whole entry, looked up): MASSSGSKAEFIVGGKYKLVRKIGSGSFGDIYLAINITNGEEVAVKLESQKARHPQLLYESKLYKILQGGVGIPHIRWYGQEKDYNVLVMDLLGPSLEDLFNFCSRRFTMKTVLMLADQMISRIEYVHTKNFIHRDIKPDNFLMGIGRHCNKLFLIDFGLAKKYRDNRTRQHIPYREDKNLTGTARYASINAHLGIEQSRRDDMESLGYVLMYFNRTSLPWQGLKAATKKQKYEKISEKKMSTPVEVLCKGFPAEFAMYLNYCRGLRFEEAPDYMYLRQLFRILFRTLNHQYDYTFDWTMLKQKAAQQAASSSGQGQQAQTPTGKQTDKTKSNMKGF
inactive: [1] -0.011 | [2] -0.117 | [3] 0.057 | [4] 0.046 | [5] -0.016 | [6] 0.008 | [7] -0.179 | [8] -0.028 | [9] 0.072 | [10] -0.067 | [11] -0.028 | [12] 0.011 | [13] 0.146 | [14] 0.115 | [16] 0.058 | [17] 0.128 | [18] 0.042 | [19] 0.037 | [20] -0.016

CEPT1 (UniProt Q9Y6K0)
UniProt Q9Y6K0, sequence (Q9Y6K0 whole entry, looked up): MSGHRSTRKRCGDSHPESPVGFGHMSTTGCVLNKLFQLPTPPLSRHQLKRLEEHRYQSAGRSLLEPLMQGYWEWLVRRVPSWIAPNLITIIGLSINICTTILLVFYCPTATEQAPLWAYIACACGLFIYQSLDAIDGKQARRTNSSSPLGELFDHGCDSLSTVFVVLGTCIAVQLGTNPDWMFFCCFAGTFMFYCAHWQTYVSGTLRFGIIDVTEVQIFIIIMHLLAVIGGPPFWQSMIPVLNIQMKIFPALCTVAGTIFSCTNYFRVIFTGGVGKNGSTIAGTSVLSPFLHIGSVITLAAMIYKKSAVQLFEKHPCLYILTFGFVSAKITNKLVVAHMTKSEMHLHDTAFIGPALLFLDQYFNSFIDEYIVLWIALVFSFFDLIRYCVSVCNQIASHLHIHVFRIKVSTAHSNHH
inactive: [1] -0.186 | [2] -0.231 | [3] -0.066 | [4] -0.043 | [5] 0.039 | [6] -0.025 | [7] 0.059 | [8] 0.067 | [9] -0.072 | [10] 0.03 | [11] 0.015 | [12] 0.033 | [13] 0.029 | [14] 0.042 | [15] 0.001 | [16] -0.005 | [17] -0.126 | [18] -0.056 | [19] 0.052 | [20] -0.056

CD81 (UniProt P60033)
UniProt P60033, sequence (P60033 whole entry, looked up): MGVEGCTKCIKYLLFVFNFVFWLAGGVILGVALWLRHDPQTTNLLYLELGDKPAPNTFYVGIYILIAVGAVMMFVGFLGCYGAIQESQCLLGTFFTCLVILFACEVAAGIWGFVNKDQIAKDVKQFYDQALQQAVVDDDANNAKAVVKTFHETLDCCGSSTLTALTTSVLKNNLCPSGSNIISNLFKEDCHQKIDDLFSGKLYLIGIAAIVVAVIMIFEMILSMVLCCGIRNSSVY
active: [1] 0.393
inactive: [2] 0.193 | [3] -0.06 | [4] 0.013 | [5] 0.058 | [6] -0.226 | [7] 0.098 | [8] 0.013 | [9] -0.139 | [10] 0.145 | [11] 0.163 | [12] 0.103 | [13] 0 | [14] -0.064 | [15] -0.029 | [16] -0.053 | [17] -0.152 | [18] 0.207 | [19] 0.199 | [20] 0

CHCHD1 (UniProt Q96BP2)
inactive: [1] -0.054 | [2] -0.32 | [3] -0.001 | [4] -0.026 | [5] -0.028 | [6] -0.009 | [7] 0.02 | [8] 0.035 | [9] 0.033 | [10] -0.191 | [11] -0.069 | [12] 0.059 | [13] 0.009 | [14] -0.025 | [15] 0.132 | [16] 0.017 | [17] 0.114 | [18] 0.04 | [19] -0.037 | [20] -0.024

CLCN3 (UniProt P51790)
UniProt P51790, sequence (P51790 whole entry, looked up): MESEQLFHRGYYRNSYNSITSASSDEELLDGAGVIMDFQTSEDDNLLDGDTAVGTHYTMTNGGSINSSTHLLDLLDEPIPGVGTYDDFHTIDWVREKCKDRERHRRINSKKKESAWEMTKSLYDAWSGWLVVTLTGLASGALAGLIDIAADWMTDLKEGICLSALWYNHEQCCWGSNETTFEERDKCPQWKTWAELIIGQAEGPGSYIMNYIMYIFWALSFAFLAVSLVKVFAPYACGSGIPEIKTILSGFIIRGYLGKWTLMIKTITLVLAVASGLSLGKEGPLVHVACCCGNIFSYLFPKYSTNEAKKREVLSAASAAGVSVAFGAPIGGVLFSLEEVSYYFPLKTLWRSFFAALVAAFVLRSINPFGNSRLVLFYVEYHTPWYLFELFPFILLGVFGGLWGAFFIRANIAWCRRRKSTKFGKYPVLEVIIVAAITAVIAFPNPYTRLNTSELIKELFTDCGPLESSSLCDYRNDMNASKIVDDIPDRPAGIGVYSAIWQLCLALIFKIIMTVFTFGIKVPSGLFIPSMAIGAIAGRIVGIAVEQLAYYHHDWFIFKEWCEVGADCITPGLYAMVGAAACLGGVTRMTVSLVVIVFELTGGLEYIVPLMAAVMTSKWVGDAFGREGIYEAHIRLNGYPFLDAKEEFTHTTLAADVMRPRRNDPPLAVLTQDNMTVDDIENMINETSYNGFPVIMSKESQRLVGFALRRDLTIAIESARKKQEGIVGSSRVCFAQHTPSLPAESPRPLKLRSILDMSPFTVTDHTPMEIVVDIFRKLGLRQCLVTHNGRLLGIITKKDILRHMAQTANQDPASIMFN
inactive: [1] 0.036 | [2] -0.095 | [3] -0.037 | [4] -0.015 | [5] 0.013 | [6] 0.065 | [7] 0.011 | [8] -0.018 | [9] -0.051 | [10] -0.213 | [11] 0 | [12] 0.021 | [13] -0.048 | [14] -0.14 | [15] 0.019 | [16] 0.004 | [17] -0.055 | [18] -0.057 | [19] 0.021 | [20] -0.06

COA6 isoform 2 (UniProt Q5JTJ3)
UniProt Q5JTJ3, sequence (Q5JTJ3 whole entry, looked up): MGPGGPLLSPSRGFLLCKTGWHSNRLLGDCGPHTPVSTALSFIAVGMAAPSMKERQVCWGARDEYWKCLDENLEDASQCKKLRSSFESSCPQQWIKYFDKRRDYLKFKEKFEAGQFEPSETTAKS
inactive: [1] 0.045 | [2] 0.04 | [3] -0.004 | [4] 0.079 | [5] -0.069 | [6] 0.045 | [7] -0.023 | [8] -0.055 | [9] -0.16 | [10] 0.022 | [11] 0.175 | [12] 0.063 | [13] 0.012 | [14] 0.07 | [15] 0.354 | [16] -0.022 | [17] -0.068 | [18] 0.138 | [19] -0.055 | [20] 0.072

CPD (UniProt O75976)
active: [10] -0.399
inactive: [1] -0.152 | [2] -0.33 | [3] -0.017 | [4] 0.025 | [5] 0.036 | [6] -0.044 | [7] -0.024 | [8] 0.002 | [9] 0.029 | [11] -0.047 | [12] -0.011 | [13] -0.007 | [14] 0.03 | [15] -0.002 | [16] -0.026 | [17] 0.017 | [18] -0.006 | [19] 0.042 | [20] 0.012

CNOT4 isoform 6 (UniProt O95628)
UniProt O95628, sequence (O95628 whole entry, looked up): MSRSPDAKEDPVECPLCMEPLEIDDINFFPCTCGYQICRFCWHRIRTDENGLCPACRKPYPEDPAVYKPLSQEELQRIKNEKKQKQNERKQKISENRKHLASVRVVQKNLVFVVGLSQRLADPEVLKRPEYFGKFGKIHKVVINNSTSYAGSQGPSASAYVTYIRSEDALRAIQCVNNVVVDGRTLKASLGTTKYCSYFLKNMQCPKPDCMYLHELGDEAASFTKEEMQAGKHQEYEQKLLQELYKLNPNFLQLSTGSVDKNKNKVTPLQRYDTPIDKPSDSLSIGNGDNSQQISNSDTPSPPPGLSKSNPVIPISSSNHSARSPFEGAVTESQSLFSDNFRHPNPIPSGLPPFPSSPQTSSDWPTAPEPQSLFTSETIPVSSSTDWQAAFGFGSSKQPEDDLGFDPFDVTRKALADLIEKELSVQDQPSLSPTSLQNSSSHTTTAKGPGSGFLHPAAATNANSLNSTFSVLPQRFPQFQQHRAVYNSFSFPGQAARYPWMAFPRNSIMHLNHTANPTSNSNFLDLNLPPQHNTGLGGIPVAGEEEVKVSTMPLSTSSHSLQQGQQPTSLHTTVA
inactive: [1] -0.008 | [2] -0.109 | [3] 0.031 | [4] 0.006 | [5] 0.007 | [6] -0.056 | [7] 0.003 | [8] 0.036 | [9] 0.028 | [10] -0.095 | [11] 0 | [12] 0.003 | [13] -0.095 | [14] -0.003 | [15] -0.014 | [16] -0.03 | [17] -0.044 | [18] -0.07 | [19] -0.023 | [20] -0.015

C1D (UniProt Q13901)
inactive: [1] 0.088 | [2] 0.076 | [3] -0.034 | [4] 0.02 | [5] 0 | [6] -0.021 | [7] -0.127 | [8] -0.008 | [10] 0.096 | [12] 0.005 | [14] 0.079 | [15] 0.001 | [16] 0.042 | [17] -0.005 | [19] 0.009 | [20] 0.091

CCZ1 (UniProt P86791)
UniProt P86791, sequence (P86791 whole entry, looked up): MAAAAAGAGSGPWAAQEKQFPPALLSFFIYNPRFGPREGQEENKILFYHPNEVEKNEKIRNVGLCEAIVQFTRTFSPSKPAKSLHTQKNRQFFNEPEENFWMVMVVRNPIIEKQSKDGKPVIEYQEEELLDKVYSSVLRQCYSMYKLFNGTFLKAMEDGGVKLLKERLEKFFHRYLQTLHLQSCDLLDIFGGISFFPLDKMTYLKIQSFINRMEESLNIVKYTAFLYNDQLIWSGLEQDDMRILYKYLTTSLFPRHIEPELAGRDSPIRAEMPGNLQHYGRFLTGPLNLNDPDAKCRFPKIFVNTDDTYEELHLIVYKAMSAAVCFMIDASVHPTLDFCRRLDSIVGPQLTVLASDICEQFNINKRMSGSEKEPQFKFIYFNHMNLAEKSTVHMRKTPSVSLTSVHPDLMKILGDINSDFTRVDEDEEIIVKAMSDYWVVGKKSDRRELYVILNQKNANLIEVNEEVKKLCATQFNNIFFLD
inactive: [1] -0.199 | [2] -0.113 | [3] -0.005 | [4] 0.013 | [5] -0.011 | [6] 0.028 | [7] -0.002 | [8] 0.025 | [9] -0.002 | [11] 0.079 | [12] -0.003 | [13] -0.052 | [14] -0.016 | [15] 0.012 | [16] -0.018 | [17] -0.006 | [18] -0.025 | [19] -0.01 | [20] -0.019
active: [10] -0.256
